Shiga toxin inh – Shiga toxin inhibition. Vero cells, Shiga toxin protein synthesis inhibition reporter. inhibition, % at 38.7 µM. 290,000 compounds, 9.2% hits; in the data active means inhibition mostly above about 28%, no sharp cut-off; inactive means mostly below about 43%
MARV entry inh – Marburg virus entry inhibition | Marburg virus pseudotyped entry inhibition, cell reporter | Potency, µM (titrated, usually from 37.8 µM), actives largely listed as inhibitors | 300,000 compounds, 1.8% hits | AID 540276; calls by dose curve; tested in HEK293 cells
Lassa entry inh – blocks Lassa virus binding to or entry into cells; Lassa virus pseudotype entry inhibition, cell reporter; Potency, µM (series often up to 37.9 µM), hits mostly inhibitors; 300,000 compounds, 1.2% hits; AID 540256; calls by dose curve; tested in HEK293 cells; further: nearly all actives have a fitted effect of over 50% in size
FMDV antiviral – foot and mouth disease virus antiviral activity; FMDV antiviral cell-based qHTS; 410,000 compounds, 1.2% hits; Potency, µM (doses to about 57.9 µM), most hits filed as inhibitors; AID 1159524; calls by dose curve; tested in HEK293T cells; further: read-out not given here; nearly all actives have a fitted effect of over 45% in size
CHX counter – counter-screen for Shiga toxin inhibitors: cycloheximide protein synthesis inhibition | cell reporter, cycloheximide protein synthesis inhibition counterscreen | max response, % | 300,000 compounds, 12% hits; in the data active means max response mostly above about 13%, no sharp cut-off; inactive means mostly below about 14%; further: read at 38.3 µM for the half of the compounds with a filed dose
HCV inh – inhibitors of hepatitis C virus infection; Huh7.5.1 HCVcc-Cre infection, luciferase reporter, 44 h; Potency, µM (doses to about 41.8 µM), actives largely listed as inhibitors; 340,000 compounds, 3.4% hits; active means well fitted inhibition curve with a large enough effect; inconclusive means small, poorly fitted or top-dose-only effect, or another doubt; inactive means no such curve, though single readings can be large or run the other way
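Reporter virus HCVcc-Cre (~0.5 moi) infects cells exposed to compound; seeding density 1,000 cells/well with 4 h settling beforehand. Luminescence, 15 sec read, taken 44 h post-infection following a 15 min RT substrate incubation.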
Of the large screens only hits and unclear results are named; the others gave an inactive call. This is a sample that favours compounds with a hit; in the whole collection about 13% have one here.

CC(C)(C)NCC(O)COc1ccccc1C(=O)CCc1ccccc1 (configuration not stated)	MARV entry inh 10.3µM (no result: FMDV antiviral)
CC(C)NC(=O)c1ccccc1N(Cc1ccccc1)S(C)(=O)=O	none
Cc1[nH]c2ccccc2c1C(=O)C(C)OC(=O)C1CCC1 (configuration not stated)	Lassa entry inh inconclusive (no result: Shiga toxin inh, CHX counter)
CCN1CCN(c2nc(Nc3ccc(C)c(C)c3)nc(N)c2[N+](=O)[O-])CC1	MARV entry inh 16µM
COc1ccc(C(=O)Nc2ccccc2C(=O)Nc2ccccc2C(=O)O)cc1	MARV entry inh inconclusive, Lassa entry inh inconclusive, CHX counter 29 (no result: Shiga toxin inh)
COc1ccc(/C=C/C(=O)Nc2cccc(F)c2)cc1S(=O)(=O)N1CCOCC1	MARV entry inh inconclusive, Lassa entry inh 5.62µM, FMDV antiviral 35.5µM, CHX counter 27.7, HCV inh 10µM
CCC(NC(=O)c1[nH]c(C)c(C(C)=O)c1C)c1ccc(Br)cc1 (configuration not stated)	MARV entry inh 8.91µM, Lassa entry inh inconclusive, HCV inh inconclusive
O=C(Nc1ccc(C(F)(F)F)cc1)c1ccc2ncsc2c1	Shiga toxin inh 156.2, CHX counter 35.3 (no result: MARV entry inh, Lassa entry inh)
O=C(NCc1ccc2c(c1)OCO2)C(=O)Nc1cc2c3c(c1)CC(=O)N3CCC2	none (no result: Shiga toxin inh, CHX counter)
COc1ccc(CCNC(=O)Cn2cnc3c(cnn3C(C)(C)C)c2=O)cc1OC	HCV inh inconclusive
CCc1nnc(NC(=O)CSc2nc(C)c3c(c2C#N)CCCC3)s1	Shiga toxin inh 56.2, MARV entry inh inconclusive, Lassa entry inh inconclusive, CHX counter 64.3, HCV inh 11.2µM
COc1cc2nc(CN3CCN(S(=O)(=O)c4cc(C)ccc4C)CC3)[nH]c(=O)c2cc1OC	Lassa entry inh inconclusive (no result: Shiga toxin inh, CHX counter)
C/C(=C\C(=S)Nc1ccccc1)Nc1ccc2ccccc2c1	Shiga toxin inh 143, CHX counter 74
Cc1ccccc1OCC1Cc2c(nc(N)c(C#N)c2N)O1 (configuration not stated)	Shiga toxin inh 58.1, CHX counter 29.3
COc1cc(/C=N/N(C)c2ccccc2)cc(Cl)c1O	Lassa entry inh inconclusive, CHX counter 37.5, HCV inh inconclusive
On1c(-c2ccccc2)nc2ccc(Cl)cc21	Shiga toxin inh 83.9, Lassa entry inh inconclusive
Cc1ccc2c(C)nc(Nc3ncc4c(n3)CCCC4=O)nc2c1	none (no result: Shiga toxin inh, CHX counter)
COc1cccc(Nc2ccccc2C(=O)O)c1	Lassa entry inh inconclusive
COc1ccc(CNc2nc(-c3ccc(OC)c(OC)c3)cc(C(F)(F)F)n2)cc1	none (no result: Shiga toxin inh, CHX counter, HCV inh)
COC(=O)C1=C(C)NC(=O)/C1=C\c1cc(C)n(-c2ccccc2C)c1C	Lassa entry inh inconclusive, HCV inh inconclusive
Cc1ccc(C(=O)CCNc2ccc(Cl)cc2)o1	MARV entry inh inconclusive, CHX counter 17
COc1ccc(-c2nnc(N3CCCCC3)c3ccccc23)cc1	FMDV antiviral inconclusive
CCOC(=O)N1CCN(c2c(N3CCc4ccccc4C3)c(=O)c2=O)CC1	none (no result: MARV entry inh, Lassa entry inh)
COc1ccc(C(=O)NCCc2c[nH]c3ccccc23)cc1[N+](=O)[O-]	CHX counter 7.4
O=C1C2C3CCC(C3)C2C(=O)N1Cc1ccco1 (configuration not stated)	none
COc1ccc(OC(C)C(=O)NC2CC(C)(C)NC(C)(C)C2)cc1 (configuration not stated)	none
O=C(N/N=C/c1c[nH]c2ccccc12)c1cc(-c2cccc3ccccc23)n[nH]1	MARV entry inh inconclusive, CHX counter 19, HCV inh inconclusive
O=C(CCCC(=O)NN=Cc1ccc(Cl)cc1Cl)NN=Cc1ccc(Cl)cc1Cl	MARV entry inh inconclusive, HCV inh inconclusive (no result: Shiga toxin inh, CHX counter)
COc1ccc(N=Nc2nc3ccc(Br)cc3n2C)cc1	Shiga toxin inh 70, MARV entry inh inconclusive, CHX counter 40
Cc1ccc2c(c1)-c1onc(C(=O)N3CCN(c4cc(C)ccc4C)CC3)c1CO2	none (no result: Shiga toxin inh, MARV entry inh, CHX counter, HCV inh)
COc1ccccc1Cn1[nH]nnc1=S	none
CN(C)CCC(Oc1ccccc1OCc1ccccc1)c1ccccc1 (configuration not stated)	MARV entry inh inconclusive, Lassa entry inh inconclusive (no result: Shiga toxin inh, CHX counter)
O=c1c2cc(Cl)ccc2[nH]c(=S)n1Cc1ccccn1	none
N#CCC(=O)N/N=C\c1ccccc1OC/C=C/c1ccccc1	Shiga toxin inh 77.4, CHX counter 50.2 (no result: MARV entry inh, Lassa entry inh)
CC(C)(C)c1ccc(C(=O)N/C(=C/c2cccs2)C(=O)NCc2ccco2)cc1	MARV entry inh inconclusive, Lassa entry inh inconclusive
CC1(C)C2CC=C(/C=N/NC(=O)c3ccc(O)cc3)C1C2 (configuration not stated)	Lassa entry inh inconclusive, CHX counter 15
Cc1ccccc1S(=O)(=O)Nc1nc2ccccc2nc1Cl	none
O=C(Nc1ccc(Br)c2ccccc12)c1ccc2ccccc2c1O	Shiga toxin inh 44, FMDV antiviral inconclusive, CHX counter 22, HCV inh inconclusive (no result: MARV entry inh, Lassa entry inh)
